About 1,100 (1.7%) of roughly 63,000 compounds were called active. No stated cut-off is given here; in the data, active means cytotoxicity above about 50%; inactive means the rest. The list comes from a sample in which actives are over-represented; it also holds similar structures and randomly drawn compounds. Results with a measured potency or affinity are listed apart.

The assay in a line: HPDE-C7 pancreatic duct cell viability loss – fluorescence, HTS (AID 430).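 Further: cells exposed to compound for 48 hours before viability readout; 0% = vehicle and 100% = reference cytotoxic drug.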 To be noted: HPDE-C7 pancreatic duct cells viability, at 10 µM, active compounds read high.
In the case of `CN1CC2(C(=O)c3ccccc3)CN(C)CC(C(=O)c3ccccc3)(C1)C2`, the cytotoxicity was -20.9% (inactive).

Regarding `Cc1ccc(CCNC(=O)C2CCCN(c3nc4ccccc4o3)C2)cc1` (configuration not stated), the cytotoxicity is -18% (inactive).

On to `CCOC(=O)c1c(C)nn(Cc2ccccc2)c1N`, for which the cytotoxicity is -1.6% (inactive).

For `Oc1ccccc1-c1cc(-c2ccccc2Cl)[nH]n1`, the cytotoxicity is -4.7% (inactive).

As for `C=CCN1C(=O)C(CC(=O)O)SC1=Nc1c(C)n(C)n(-c2ccccc2)c1=O` (configuration not stated), the cytotoxicity was -3.1% (inactive).

As to `CCOC(=O)N1CCN(C(=O)C(CC(C)C)NC(=O)C2CCCCC2)CC1` (configuration not stated), the cytotoxicity is -6.8% (inactive).

Take `CCOC(=O)c1[nH]c(C)c(C(=O)N2CCc3ccccc32)c1C`: the cytotoxicity was 58.8% (active).

With `CCCCN(C)CCCNC(=O)c1ccc2c(c1)NC(=O)C(N1CCOCC1)S2` (configuration not stated), the cytotoxicity is 2.3% (inactive).

`CC(C)(C)c1[nH]nc2c1C(c1cccnc1)C(C#N)=C(N)O2` (configuration not stated): the cytotoxicity was -9.6% (inactive).

For `CCn1cc(C(=O)NC2CCCCCC2)c2cc(OC)c(OC)cc2c1=O`, the cytotoxicity was -1.3% (inactive).

In the case of `COc1ccc2c(c1)C(=O)CC(c1ccccc1F)O2` (configuration not stated), the cytotoxicity was -4.1% (inactive).

Turning to `O=C(Nc1ccc(N2CCOCC2)c(Cl)c1)c1c(F)c(F)c(F)c(F)c1F`, the cytotoxicity was 54.5% (active).

With `Cc1ccc(NC(=O)NC2(C(=O)NCc3ccco3)CCCCC2)cc1`, the cytotoxicity was -5.6% (inactive).

In the case of `COC(=O)c1ccccc1NS(=O)(=O)c1ccc2c3c(cccc13)C(=O)N2`, the cytotoxicity was 24.2% (inactive).

Regarding `COc1ccccc1-n1c(SCC(=O)N2CCCCC2)nc2cccnc21`, the cytotoxicity was -11.8% (inactive).

As for `O=C(O)Cn1cc(C(=O)c2cccs2)c2ccccc21`, the cytotoxicity was -14% (inactive).

Turning to `CCc1cc(-c2[nH]ncc2-c2ccc3c(c2)OCO3)c(O)cc1O`, the cytotoxicity was 46.1% (inactive).

As for `CC(=O)Nc1ccc(S(=O)(=O)N2CCN(c3cc(C)nc4ccccc34)CC2)cc1`, the cytotoxicity is 2.1% (inactive).

`Cc1[nH]nc(-c2ccc(O)cc2O)c1Oc1ccccc1`: the cytotoxicity was 69.8% (active).

Turning to `CC(C)CCNC(=O)c1cccc(Cl)c1`, the cytotoxicity was 1.2% (inactive).

Turning to `COc1ccc(N2C(=O)CC(N3CCN(c4nc5ccccc5s4)CC3)C2=O)cc1` (configuration not stated), the cytotoxicity is 7.5% (inactive).

With `O=C(COc1cccc(NC(=O)c2ccco2)c1)c1ccc(F)cc1`, the cytotoxicity was -13.8% (inactive).

As to `N=c1c2c(n(Cc3ccc(F)cc3)c3c1CCC3)CCC2`, the cytotoxicity was 29.3% (inactive).

For the molecule `CCOc1ccccc1Nc1nc(N)nc(CSc2nncn2C)n1`, the cytotoxicity was -1.9% (inactive).

For `Cc1cc(C(=O)CSc2nnc(NCc3ccccc3)s2)c(C)n1C`, the cytotoxicity was 58% (active).

For `CCCc1[nH]nc2c1C(c1ccncc1)C(C#N)=C(N)O2` (configuration not stated), the cytotoxicity was 6.1% (inactive).

For `O=C(O)C1CCC(CNCc2cccnc2)CC1` (configuration not stated), the cytotoxicity is -8.3% (inactive).
